Measurements from PubChem BioAssay AID1220 (Sanford-Burnham Center for Chemical Genomics, 2008).
Hit rate of the full screen: of about 190,000 compounds, about 1,300 (0.68%) were called active. Cut-off read from the data, not from the text of the source: active = inhibition above about 50%; inactive = the rest. Shown is part of a subset that was picked to be rich in actives.

Each molecule was assayed against Mannose-6-phosphate isomerase (Homo sapiens) (UniProt P34949) (assay: MPI inhibition at elevated mannose 6-phosphate – biochemical, fluorescence intensity, high mannose 6-phosphate, primary screen (AID 1220)). Conditions: recombinant PMI enzyme, coupled fluorescence intensity; at 20 µM; active compounds read high.
Mannose-6-phosphate isomerase (Homo sapiens), sequence (P34949 whole entry, looked up): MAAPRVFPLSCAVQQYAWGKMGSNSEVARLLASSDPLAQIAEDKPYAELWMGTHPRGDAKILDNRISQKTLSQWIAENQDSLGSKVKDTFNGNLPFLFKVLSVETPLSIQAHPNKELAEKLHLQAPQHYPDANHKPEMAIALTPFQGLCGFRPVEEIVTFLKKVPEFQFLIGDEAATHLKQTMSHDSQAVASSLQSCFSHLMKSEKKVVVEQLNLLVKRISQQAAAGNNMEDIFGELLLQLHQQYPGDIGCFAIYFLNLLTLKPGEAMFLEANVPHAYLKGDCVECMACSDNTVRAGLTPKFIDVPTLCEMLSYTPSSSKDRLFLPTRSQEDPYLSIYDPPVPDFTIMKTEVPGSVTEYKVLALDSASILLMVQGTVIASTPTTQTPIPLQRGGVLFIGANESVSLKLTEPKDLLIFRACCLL

Structure (SMILES)	inhibition
CCOc1cc(N2CCOCC2)c(OCC)cc1NC(=O)CSc1ncccn1	50.6% (active)
COc1cc(CN2CCNC(=O)C2CC(=O)N2CCCCO2)cc(OC)c1 (stereo unspecified)	52% (active)
CCC1CCCCN1C(=O)c1c[nH]c2ccc(S(=O)(=O)N(C)c3ccc(Cl)cc3)cc2c1=O (stereo unspecified)	1.6% (inactive)
COc1ccc(-c2cccc(C(=O)NCC(=O)O)c2)cc1	2.2% (inactive)
CCc1ccc2c(c1)C(c1cccs1)=NNC(c1cccnc1)=N2	3.3% (inactive)
O=C(CCc1nnc(CCCc2ccccc2)o1)NCCc1ccccc1	-1.7% (inactive)
COc1cc(C)nc(N2CCC(C(=O)NC3CCCCC3)CC2)n1	3.7% (inactive)
COC(=O)c1sc2ccccc2c1-n1cccc1C(=O)C(=O)Nc1ccc(C)cc1	4.8% (inactive)
O=C(NCc1cccnc1)c1ccc(COc2cccc3ccccc23)o1	53.2% (active)
Cc1nc2c3cc(F)ccc3n(Cc3ccc(F)cc3)c2s1	53.2% (active)
COc1ccc(CNc2ccc(C)c(C)c2)cc1	9.2% (inactive)
Cc1ccc(S(=O)(=O)n2cnc3ccccc32)c(C)c1	81.3% (active)
O=C(COC(=O)COc1cccc(Br)c1)Nc1c(Cl)cccc1Cl	4.6% (inactive)
O=c1cc(CO)oc(C(Nc2cccc([N+](=O)[O-])c2)c2ccccn2)c1O (stereo unspecified)	28.5% (inactive)
COc1ccc(/C=C/C(=O)OCCCN(C)C)cc1	-6.3% (inactive)
Cc1nc2ccc(NC(=S)NC3CC3)cc2nc1C	46.4% (inactive)
C/C(=C\C(=S)Nc1ccccc1)Nc1ccc2ccccc2c1	60% (active)
Cc1cc(=O)[nH]c2c(N=Nc3ccc(O)cc3)c(N)nn12	45.7% (inactive)
CC1(C)CC(=O)/C(=C(\O)c2ccccc2)C(=NCCc2ccccc2)C1	-2.6% (inactive)
CCN(CC)c1ccc(NS(=O)(=O)c2ccc3c(c2)oc(=O)n3C)c(C)c1	23.7% (inactive)
CN(C)S(=O)(=O)c1cccc(N2C(=O)CC3(CCCCC3)CC2=O)c1	0.9% (inactive)
CNCC(C)COc1ccccc1OCc1ccccc1 (stereo unspecified)	-5.2% (inactive)
CCN1/C(=C/c2ccc3cc(C)ccc3[n+]2CC)Sc2cc(C)ccc21	15% (inactive)
COc1ccc(N=C2C(=O)Nc3ccccc32)cc1	43% (inactive)

Structure (SMILES)	inhibition
CCOc1cc(N2CCOCC2)c(OCC)cc1NC(=O)C(C)(C)C	27.9% (inactive)
CC(C)C(O)(C#CCN1CCCCC1)C(C)C	2.1% (inactive)
COc1ccc(S(=O)(=O)N(CC(C)C)CC(C)C)c2cccnc12	10.4% (inactive)
Cc1ccc2cc(CN(Cc3cccs3)Cc3nnnn3CC3CCCO3)c(=O)[nH]c2c1C (stereo unspecified)	0.6% (inactive)
c1ccc(NC2=Nc3cccc4cccc2c34)cc1	9.8% (inactive)
CCOC(=O)C1=C(C)N(C)C(=O)NC1c1c(C)nn(-c2ccc(C)cc2)c1Cl (stereo unspecified)	-4% (inactive)
Cc1ccccc1-n1c(=O)cc(N2CCC3(CC2)OCCO3)[nH]c1=O	7% (inactive)
N#CC1=C(N)Oc2cc(O)c(C=Nc3ccccc3)cc2C1c1ccccc1 (stereo unspecified)	-4% (inactive)
O=c1[nH]snc1N1CCOCC1	-7.2% (inactive)
Clc1cccc(-c2ccc(C=Nc3ccc(N4CCOCC4)cc3)o2)c1Cl	63.9% (active)
C=CCSC1=N/C(=C\c2ccc(C)o2)C(=O)S1	7.9% (inactive)
CCOC(=O)c1c(-c2ccccc2)[nH]c2ccc(O)cc12	5.9% (inactive)
O=C(O)C1=C[C@@H](c2ccc(C(F)(F)F)cc2)C[C@@H](OCc2ccc(CO)cc2)O1	-0.6% (inactive)
Cc1ccc(S(=O)(=O)Cc2ccc(C(=O)N3CCc4ccccc4C3)o2)cc1	-0.7% (inactive)
Cc1cccc(/C=N/NC(=O)C(C)Nc2cccc3ccccc23)n1 (stereo unspecified)	-72.3% (inactive)
O=C1c2ccccc2-c2onc3c(Oc4ccccc4)cc(O)c1c23	-4.7% (inactive)
Cc1ccc(N2C(=O)c3cccc(Oc4ccc(Cl)cc4)c3C2=O)c(C)c1	50.4% (active)
CCn1c(C)c(C(C)=O)c(N2CCN(c3ccccc3)CC2)nc1=S	-20.8% (inactive)
Oc1ccc(-c2cn3c(n2)SCC3)cc1O	53.1% (active)
CC(=O)NC(Cc1cc(C)ccc1C)C(=O)N1CCN(C(=O)c2ccccc2Br)CC1 (stereo unspecified)	-3.4% (inactive)
Cc1cc2nn(-c3cccc4ccccc34)nc2cc1N	75.5% (active)
Nc1c(C(=O)NCC2CCCO2)c2nc3ccccc3nc2n1-c1ccccc1 (stereo unspecified)	60.3% (active)
COc1ccc(/C=N/NC(=O)c2cccc(NC(C)=O)c2)c(C(=O)O)c1OC	-6.4% (inactive)
CCSc1nnc(-c2ccccc2N)c(=O)[nH]1	-2% (inactive)

Structure (SMILES)	inhibition
O=C1CN(C(=O)COC(=O)c2cccc(OCc3ccccc3)c2)c2ccccc2N1	20.2% (inactive)
CC(C)C(=O)Nc1ccc(C(=O)N2CCCCCC2)cc1	-8.1% (inactive)
Cc1nn(C)c(C)c1NC(=O)CC12CC3CC(CC(C3)C1)C2	-1.3% (inactive)
CCc1ccccc1N1CSC2=C(C#N)C(c3ccccc3F)CC(=O)N2C1 (stereo unspecified)	-5.1% (inactive)
O=C(c1ccc(-c2ccccc2)cc1)N1CCC(C(=O)N2CCCC2)CC1	5.4% (inactive)
CCC(=O)NC(c1ccc(C)cc1)c1cc([N+](=O)[O-])c2cccnc2c1O (stereo unspecified)	54.5% (active)
NC(=O)Cc1c[nH]c2cccc(O)c12	44.8% (inactive)
CCN=c1sc(C(=O)OC)cc(=O)n1CC	3.7% (inactive)
Cc1cccc(NCN2C(=O)C3C4C=CC(C4)C3C2=O)c1 (stereo unspecified)	3.7% (inactive)
CCOc1cc(C2CC(=O)N3CN(C4CCCCC4)CSC3=C2C#N)ccc1O (stereo unspecified)	49% (inactive)
COc1cc(N2CCCC2)c(OC)cc1/C=C(/C#N)c1cccc(F)c1	11.2% (inactive)
CCOC(=O)C1=C(C)OC(N)=C(C#N)C1c1ccc(C)o1 (stereo unspecified)	-3.7% (inactive)
N/C(=N\OS(=O)(=O)c1ccccc1)c1ccccn1	-4.5% (inactive)
CC(=O)N1C(c2ccccc2)CC(=O)OC1c1ccc2c(c1)OCO2 (stereo unspecified)	9.9% (inactive)
CCCC(=O)Nc1ccc(S(=O)(=O)Nc2cc(C)nc(C)n2)cc1	4.9% (inactive)
O=C1C(Cl)=C(NCCN2CCCCC2)C(=O)c2ccccc21	54.3% (active)
Cc1ccc(S(=O)(=O)O/N=C2\CCCc3ccccc32)cc1	-0.1% (inactive)
CC1=C(C)C(=O)C(CCCCC#CCCCC#CCO)=C(C)C1=O	19.9% (inactive)
O=C(Cn1cnc2ccccc2c1=O)Nc1ccc2c(c1)OCCO2	52.9% (active)
Cc1ccc(C)c(S(=O)(=O)N2CCN(Cc3ccc(O)c4ncccc34)CC2)c1	19.7% (inactive)
O=C1C(Cl)=C(Nc2ccccc2)C(=O)c2ccccc21	52.5% (active)
Cc1nc2ccc(NC(=O)c3ccc(S(=O)(=O)N4CCOCC4)cc3)cc2s1	-2.3% (inactive)
Cn1nnc2cc(C(=O)N3CCCCCC3)ccc21	0.1% (inactive)
CN(C=[N+](C)C)c1cccc2c1C(=O)c1ccccc1C2=O	39.3% (inactive)

Structure (SMILES)	inhibition
O=C(Cc1ccccc1)NCC(=O)N1CCCCC1	-8% (inactive)
CCOC(=O)c1c(C)oc2c1c(C(c1ccccc1)N1CCOCC1)c(O)c1ccccc12 (stereo unspecified)	30.5% (inactive)
CCc1ccc(C2C(C#N)=C(N)N(N(C)C)C3=C2C(=O)CCC3)s1 (stereo unspecified)	59.7% (active)
CC(C)CN(C(=O)CN1CCN(c2ccc(O)cc2)CC1)c1c(N)n(CC(C)C)c(=O)[nH]c1=O	52.3% (active)
CCSC1=C(C#N)C(c2ccc3c(c2)OCO3)C2=C(CCCC2=O)N1 (stereo unspecified)	7.2% (inactive)
CC1=C(C)/C(=N/OC(=O)c2cccc([N+](=O)[O-])c2)C=CC1=O	13.4% (inactive)
COc1ccc(CN2C(=O)Cc3c2nc(N)c2c(N)nc(N4CCCCC4)c(C#N)c32)cc1	37.8% (inactive)
O=C(N/N=C/c1cc(Br)c(Br)o1)C(O)c1ccccc1 (stereo unspecified)	5.2% (inactive)
NC(=O)c1ccccc1NC(=O)Nc1cccc2ccccc12	19% (inactive)
CN1CCN(Cc2c(O)ccc3c(-c4ccccc4)cc(=O)oc23)CC1	1.7% (inactive)
O=C(C1=C[C@H](c2csc3ccccc23)C[C@H](OCCCCO)O1)N1CCOCC1	9.5% (inactive)
CCn1c2ccccc2c2cc(NC(=O)N3CCOCC3)ccc21	20% (inactive)
COc1ccc(C(O)c2nccn2C)cc1 (stereo unspecified)	9.1% (inactive)
O=c1cc(CN2CCN(c3ccccn3)CC2)nc2sccn12	9.8% (inactive)
CCOc1ccc(NC(=O)C2CCN(C(=O)NC3CCCCC3)CC2)cc1	-11.9% (inactive)
CCOc1ccccc1NC(=O)CN(c1ccc(OC)cc1OC)S(=O)(=O)c1ccccc1[N+](=O)[O-]	-0.9% (inactive)
CCOC(=O)C1(Cc2ccc(OC)cc2)CCN(C(=O)CN2CCN(CC)CC2)CC1	12.7% (inactive)
COc1ccc(NC(=O)CCC(=O)OCc2ccc(C(=O)Oc3ccc(Cl)cc3)cc2)cc1	-5.2% (inactive)
Cc1noc(C)c1S(=O)(=O)N1CCC(C(=O)NCCN2CCC(C)CC2)CC1	7.6% (inactive)
Cc1ccc(N(C(=O)C2CCCO2)C2C=CS(=O)(=O)C2)cc1Cl (stereo unspecified)	0.2% (inactive)
Oc1ccc(-c2csc(-c3c[nH]c4ccccc34)n2)c(O)c1	-4.2% (inactive)
CCCCN1C(=O)/C(=C/C=C2\Oc3ccccc3N2CC)SC1=S	19.9% (inactive)
COc1ccccc1N1CCN(c2cnccn2)CC1	5.8% (inactive)
Cc1coc2c1c(C)cc1oc(=O)c(Cc3ccccc3)c(C)c12	-11.6% (inactive)
